From PMC4081100, “A DNA-binding-site landscape and regulatory network analysis for NAC transcription factors in Arabidopsis thaliana” come the findings set out here.

Common to all, as to experiment: universal protein binding microarray (PBM); transcription factors of Arabidopsis thaliana; high values mean tight binding
Common to all, as to settings: protein: recombinant; tags: GST; chain copies: 2; dsDNA, one strand shown

In one assay the target is T1, GST-ANAC092(1-176) (Arabidopsis thaliana, UniProt Q9FKA0 1-176).
T1 sequence: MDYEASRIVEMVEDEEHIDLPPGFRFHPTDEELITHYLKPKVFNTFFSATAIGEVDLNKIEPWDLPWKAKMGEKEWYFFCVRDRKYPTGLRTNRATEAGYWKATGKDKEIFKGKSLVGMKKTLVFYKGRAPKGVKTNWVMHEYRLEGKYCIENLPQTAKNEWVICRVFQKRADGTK
The method in brief: (§1)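 GST-tagged NAC-domain, full-length or DNA-binding-domain proteins were induced in cells, with zinc acetate added for zinc-finger proteins. They were purified on glutathione–Sepharose 4B and quantified by A280 or anti-GST western blot. Each was applied at 200 to 500 nM final, in duplicate, to custom all-10-mer Agilent 4 × 180K arrays made double-stranded by primer extension, with gapped and ungapped 8-mers scored. Binding is the normalised enrichment score (E-score).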

A further assay concerns the target GST-NTL6(1-168) (Arabidopsis thaliana, UniProt Q9SCK6 1-168). The gist of the method:
as §1

A further assay concerns the target T2, GST-ANAC019 NAC domain (Arabidopsis thaliana, UniProt Q9C932 14-162).
T2 sequence: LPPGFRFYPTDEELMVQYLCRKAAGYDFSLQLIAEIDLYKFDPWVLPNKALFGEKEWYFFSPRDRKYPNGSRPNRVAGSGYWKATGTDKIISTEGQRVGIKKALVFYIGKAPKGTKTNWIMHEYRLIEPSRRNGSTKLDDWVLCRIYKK
The gist of the method:
as §1

The target in the next assay is T3, GST-ANAC055(1-171) (Arabidopsis thaliana, UniProt Q9LDY8 1-171).
T3 sequence: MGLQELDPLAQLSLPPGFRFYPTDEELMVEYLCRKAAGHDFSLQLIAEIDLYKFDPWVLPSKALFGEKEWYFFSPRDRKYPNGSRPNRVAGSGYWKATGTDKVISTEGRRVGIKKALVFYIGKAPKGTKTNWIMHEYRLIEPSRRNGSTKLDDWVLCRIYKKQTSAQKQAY
The method in brief:
as §1

For the next assay, the target named is T4, GST-ATAF1 NAC domain (Arabidopsis thaliana, UniProt Q39013 7-158).
T4 sequence: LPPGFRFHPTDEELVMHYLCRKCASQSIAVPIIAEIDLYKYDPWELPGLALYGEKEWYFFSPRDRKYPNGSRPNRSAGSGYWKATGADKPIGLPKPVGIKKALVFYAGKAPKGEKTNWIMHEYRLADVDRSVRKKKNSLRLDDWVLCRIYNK
The gist of the method: as §1

Assay [1] deals with T5, GST-ANAC092(1-285) full length (Arabidopsis thaliana, UniProt Q9FKA0 1-285).
T5 sequence: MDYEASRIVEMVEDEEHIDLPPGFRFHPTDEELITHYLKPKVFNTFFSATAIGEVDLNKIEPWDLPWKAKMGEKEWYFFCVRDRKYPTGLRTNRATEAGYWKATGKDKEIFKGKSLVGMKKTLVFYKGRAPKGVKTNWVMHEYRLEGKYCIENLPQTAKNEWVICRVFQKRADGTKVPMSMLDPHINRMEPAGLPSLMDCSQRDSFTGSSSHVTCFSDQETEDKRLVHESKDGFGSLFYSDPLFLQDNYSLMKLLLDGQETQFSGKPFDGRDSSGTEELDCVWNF
The method in brief: as §1

The target in a further assay is T6, GST-NAP(1-166) (Arabidopsis thaliana, UniProt O49255 1-166).
T6 sequence: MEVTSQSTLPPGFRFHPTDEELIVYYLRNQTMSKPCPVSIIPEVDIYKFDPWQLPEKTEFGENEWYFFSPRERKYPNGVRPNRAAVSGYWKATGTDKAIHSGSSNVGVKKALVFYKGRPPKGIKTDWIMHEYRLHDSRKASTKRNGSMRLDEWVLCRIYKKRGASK
The gist of the method:
as §1

In the next assay the target is T7, GST-NST2(1-184) (Arabidopsis thaliana, UniProt Q9M274 1-184).
T7 sequence: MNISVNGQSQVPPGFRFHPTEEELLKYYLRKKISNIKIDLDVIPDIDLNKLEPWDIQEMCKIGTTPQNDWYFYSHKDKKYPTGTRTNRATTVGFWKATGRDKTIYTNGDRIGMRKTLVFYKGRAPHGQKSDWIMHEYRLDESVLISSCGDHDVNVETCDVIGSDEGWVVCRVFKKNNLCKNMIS
The method in brief: as §1

The next assay concerns the target T8, GST-NTL8 NAC domain (Arabidopsis thaliana, UniProt Q9XIN7 14-156).
T8 sequence: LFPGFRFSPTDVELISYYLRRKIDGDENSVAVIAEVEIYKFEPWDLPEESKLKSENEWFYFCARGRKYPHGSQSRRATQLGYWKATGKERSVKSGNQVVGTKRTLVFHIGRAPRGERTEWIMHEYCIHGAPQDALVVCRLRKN
The method in brief: as §1

Another assay has as its target T9, GST-SND1(1-203) (Arabidopsis thaliana, UniProt Q9LPI7 1-203).
T9 sequence: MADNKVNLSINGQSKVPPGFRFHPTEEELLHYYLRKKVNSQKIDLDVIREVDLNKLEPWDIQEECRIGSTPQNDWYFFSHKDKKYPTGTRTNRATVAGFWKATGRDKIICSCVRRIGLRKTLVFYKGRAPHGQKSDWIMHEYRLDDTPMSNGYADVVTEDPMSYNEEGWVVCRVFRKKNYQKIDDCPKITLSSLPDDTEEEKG
The gist of the method: as §1

The next assay addresses T10, GST-VND3 NAC domain (Arabidopsis thaliana, UniProt Q9FH59 12-162).
T10 sequence: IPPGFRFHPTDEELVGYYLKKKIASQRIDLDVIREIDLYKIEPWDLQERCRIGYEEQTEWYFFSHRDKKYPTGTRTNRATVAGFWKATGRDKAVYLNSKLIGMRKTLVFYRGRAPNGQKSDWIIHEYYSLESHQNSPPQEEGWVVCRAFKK
The gist of the method: as §1

In a further assay the target is T11, GST-VND7 NAC domain (Arabidopsis thaliana, UniProt Q9C8W9 9-158).
T11 sequence: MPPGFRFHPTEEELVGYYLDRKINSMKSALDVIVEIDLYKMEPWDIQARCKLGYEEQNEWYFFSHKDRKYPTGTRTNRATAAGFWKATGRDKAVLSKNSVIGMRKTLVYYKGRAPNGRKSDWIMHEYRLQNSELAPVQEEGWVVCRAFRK
The gist of the method: as §1

GST-NTL6(1-168), sequence (Q9SCK6 1-168): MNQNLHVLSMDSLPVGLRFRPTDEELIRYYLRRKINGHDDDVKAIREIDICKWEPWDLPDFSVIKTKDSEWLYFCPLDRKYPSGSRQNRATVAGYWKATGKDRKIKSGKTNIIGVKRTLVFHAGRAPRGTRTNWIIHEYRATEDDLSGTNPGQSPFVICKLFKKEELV

In the case of ACGGAAAC, the binding signal was 0.325 E-score in the assay with GST-ANAC092(1-176); 0.205 E-score in the assay with GST-NTL6(1-168); 0.412 E-score in the assay with GST-ANAC019 NAC domain; 0.388 E-score in the assay with GST-ANAC055(1-171); 0.209 E-score in the assay with GST-ATAF1 NAC domain; 0.345 E-score in [1]. Besides, the binding signal with GST-NAP(1-166) was 0.305 E-score; in the assay with GST-NST2(1-184) it was 0.242 E-score; with GST-NTL8 NAC domain, 0.243 E-score; with GST-SND1(1-203), 0.191 E-score; in the assay with GST-VND3 NAC domain, 0.349 E-score; in the assay with GST-VND7 NAC domain, 0.361 E-score.

Regarding GTGAAGAA, the binding signal with GST-ANAC092(1-176) was 0.238 E-score; in the assay with GST-NTL6(1-168), 0.244 E-score; with GST-ANAC019 NAC domain, 0.305 E-score; in the assay with GST-ANAC055(1-171), 0.215 E-score; with GST-ATAF1 NAC domain, 0.316 E-score; in assay [1], 0.197 E-score. Also, the binding signal with GST-NAP(1-166) was determined as 0.164 E-score; with GST-NST2(1-184) it was 0.129 E-score; with GST-NTL8 NAC domain it was 0.403 E-score; with GST-SND1(1-203), 0.182 E-score; with GST-VND3 NAC domain, 0.304 E-score; in the assay with GST-VND7 NAC domain, 0.288 E-score.

For CACGGAAG, the binding signal was 0.372 E-score with GST-ANAC092(1-176); 0.0727 E-score in the assay with GST-NTL6(1-168); 0.471 E-score with GST-ANAC019 NAC domain; 0.435 E-score with GST-ANAC055(1-171); 0.343 E-score in the assay with GST-ATAF1 NAC domain; 0.403 E-score in [1]. Also, the binding signal with GST-NAP(1-166) stood at 0.367 E-score; with GST-NST2(1-184) it was 0.12 E-score; in the assay with GST-NTL8 NAC domain it was 0.129 E-score; in the assay with GST-SND1(1-203), 0.164 E-score; in the assay with GST-VND3 NAC domain, 0.435 E-score; in the assay with GST-VND7 NAC domain it was 0.428 E-score.

Take CAAGCAAG: the binding signal with GST-ANAC092(1-176) turned out to be 0.369 E-score; with GST-NTL6(1-168), 0.235 E-score; with GST-ANAC019 NAC domain, 0.163 E-score; with GST-ANAC055(1-171) it was 0.0997 E-score; with GST-ATAF1 NAC domain, 0.0612 E-score; in [1] it was 0.419 E-score. Besides, the binding signal with GST-NST2(1-184) is 0.265 E-score; with GST-NTL8 NAC domain it was 0.111 E-score; with GST-SND1(1-203), 0.395 E-score; in the assay with GST-VND3 NAC domain, 0.0934 E-score; with GST-VND7 NAC domain, 0.14 E-score.

AAGTAATC: the binding signal was determined as 0.348 E-score with GST-ANAC092(1-176); 0.414 E-score with GST-NTL6(1-168); 0.144 E-score in the assay with GST-ANAC019 NAC domain; 0.154 E-score with GST-ANAC055(1-171); 0.22 E-score with GST-ATAF1 NAC domain; 0.37 E-score in assay [1]. Moreover, the binding signal is 0.285 E-score with GST-NST2(1-184); 0.328 E-score in the assay with GST-NTL8 NAC domain; 0.347 E-score with GST-SND1(1-203); 0.188 E-score with GST-VND3 NAC domain; 0.136 E-score with GST-VND7 NAC domain.

In the case of GTACGCAA, the binding signal was found to be 0.482 E-score with GST-ANAC092(1-176); 0.121 E-score with GST-NTL6(1-168); 0.445 E-score with GST-ANAC019 NAC domain; 0.411 E-score in the assay with GST-ANAC055(1-171); 0.407 E-score in the assay with GST-ATAF1 NAC domain; 0.487 E-score in assay [1]. In addition, the binding signal in the assay with GST-NAP(1-166) amounted to 0.456 E-score; with GST-NST2(1-184), 0.394 E-score; in the assay with GST-NTL8 NAC domain, 0.0545 E-score; with GST-SND1(1-203), 0.47 E-score; in the assay with GST-VND3 NAC domain, 0.413 E-score; with GST-VND7 NAC domain it was 0.437 E-score.

In the case of ACGCAAAT, the binding signal was found to be 0.418 E-score in the assay with GST-ANAC092(1-176); 0.0591 E-score with GST-NTL6(1-168); 0.268 E-score with GST-ANAC019 NAC domain; 0.232 E-score with GST-ANAC055(1-171); 0.262 E-score with GST-ATAF1 NAC domain; 0.42 E-score in assay [1]. Further, the binding signal with GST-NAP(1-166) came out at 0.235 E-score; in the assay with GST-NST2(1-184) it was 0.265 E-score; in the assay with GST-NTL8 NAC domain it was 0.0579 E-score; with GST-SND1(1-203) it was 0.325 E-score; in the assay with GST-VND3 NAC domain it was 0.325 E-score; with GST-VND7 NAC domain it was 0.281 E-score.
